Reference: PubChem BioAssay AID686978 (National Center for Advancing Translational Sciences (NCATS), 2013)
“And” between values parts separate entries of the source, which are not always exact repeats. Equal values may be shown once. Among all 420,000 compounds or so, about 64,000 (15%) were called active. Inconclusive results (about 27%) are left out. Calls come from the whole dose curve; as a rule, active = well fitted inhibition curve with a large enough effect; inconclusive = small, poorly fitted or top-dose-only effect; inactive = flat fitted curve, though single readings scatter. Not all results are given here. A call without a number means that no potency is given here. Where a structure was tested more than once in an assay, its records may differ in their call.

Experiment: qHTS for Inhibitors of human tyrosyl-DNA phosphodiesterase 1 (TDP1): qHTS in cells in absence of CPT; note: nearly all actives have a fitted effect of over 55% in size
Settings: DT40 Tdp1-/- hTDP1 cells, no CPT, ATP luminescence, 48 h; activity change, negative = growth inhibition: at 46.2 µM (top of the series)
Summary of the method: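 Cells were dispensed at 400 per well, compounds added by pin tool, plates incubated ≥48 hr at 37 °C, then CellTiter-Glo added for 30 min at room temperature before luminescence reading. Line: DT40 Tdp1-/- complemented with hTDP1; camptothecin omitted.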
Potency is the fitted concentration of half-maximal effect.

| Compound | Potency |
| --- | --- |
| COc1ccc(NC(=O)C2CCCN(S(=O)(=O)c3cccc4nonc34)C2)cc1Cl (centres undefined) | inactive |
| Cc1occc1C(=O)NNC(=S)NCC(C)C | inactive |
| CCSc1nnc(NC(=O)c2ccc(C)cc2)s1 | inactive |
| O=C(c1ccncc1)N1CCN(S(=O)(=O)c2cc(C(F)(F)F)cc(C(F)(F)F)c2)CC1 | inactive |
| Cc1nn(C(C)(C)C)c(OC(=O)CC(C)C)c1S(=O)(=O)c1ccccc1 | inactive |
| CCC(C)(C)n1nnnc1C(c1ccccc1OC)N1CCSCC1 (centres undefined) | inactive |
| c1ccc(Nc2nc(-c3ccncc3)cs2)nc1 | 16.4 µM (active) |
| COc1ccc(-c2nn(CC(=O)NC3CCCC3)c3c2cnc2ccc(F)cc23)cc1 | inactive |
| COC(=O)c1ccc(CSc2nncn2N)cc1 | inactive |
| O=C(c1cc(COc2ccc(F)cc2F)on1)N1CCOCC1 | inactive |
| CCC(Oc1ccccc1)C(=O)OCC(=O)Nc1c(C)nn(-c2ccccc2)c1C (centres undefined) | inactive |
| Cc1ccc2c(C)c(C(=O)N3CCC(N4CCC(C(=O)NC5CC5)CC4)CC3)oc2c1 | inactive |
| Oc1ccc(/C=N/N(Cc2ccccc2)c2ccccc2)cc1 | inactive |
| COc1ccc(CCNC(=O)C2CCCN2C(=O)Nc2ccccc2)cc1OC (centres undefined) | inactive |
| COC(=O)c1cc(CNC(=O)CC(C)c2ccccc2)ccc1OC (centres undefined) | inactive |
| COC(=O)c1cccc(C(=O)N2CCCC(Nc3ccc4c(c3)OCCO4)C2)c1 (centres undefined) | inactive |
| CCN(CC)S(=O)(=O)c1ccc(N(C)Cc2cccc(OC)c2OC)nc1 | 18.4 µM (active) |
| CCOC(=O)c1c(NC(=O)/C(C#N)=C/c2ccccc2)sc2c1CCC2 | inactive |
| Cc1nnc(SCC(=O)N2CCOCC2)[nH]c1=O | inactive |
| O=C(Nc1ccc(Cl)cc1)c1csc([C@H]2C[C@H](O)[C@@H](CO)O2)n1 | inactive |
| CCOC(=O)C1CCN(c2c(Nc3cc(C)cc(C)c3)c(=O)c2=O)CC1 | 16.4 µM (active) |
| Cc1ccc2c(c1)C1C[N+](C)(CC(=O)c3ccccc3)CCC1N2C(=O)c1ccccc1Cl (centres undefined) | inactive |
| CCN1C[C@@H]2[C@@H]3C(=O)N(Cc4ccccc4)C(=O)[C@@H]3[C@](C)(C1=O)N2C(=O)c1ccc(C(C)(C)C)cc1 | inactive |
| COc1ccc(NS(=O)(=O)c2ccc(C)c(C(=O)N(C)Cc3ccc(OC)cc3OC)c2)cc1 | 18.4 µM (active) |
| COc1ccc(OCCCCN2CCC(C)CC2)cc1 | inactive |
| COc1ccccc1CNc1nc(Nc2ccccc2Cl)c2sccc2n1 | 7.31 µM (active) |

| Compound | Potency |
| --- | --- |
| CCc1cccc(C)c1NC(=O)COC(=O)Cc1ccsc1 | inactive |
| Cc1cccc(/C=N/NC(=O)CNc2cccc3ccccc23)n1 | 13 µM (active) |
| COc1ccc(-c2nnc(SC(C)C(=O)NC3CC3)o2)cc1 (centres undefined) | inactive |
| Nc1ncnc2c1ncn2[C@@H]1O[C@H](CNS(=O)(=O)c2ccc(-c3ccno3)s2)[C@@H](O)[C@H]1O | inactive |
| CCCC(=O)N1CCC1(C)C(=O)Nc1ccc(-n2cncn2)cc1 (centres undefined) | inactive |
| CCn1cc(C(=O)OCC(=O)Nc2cccc(C)c2)c(=O)c2ccc(C)nc21 | inactive |
| Cc1noc(COc2ccccc2OCC(O)CNC(C)(C)C)n1 (centres undefined) | inactive |
| CC(=O)NC(c1cccc(F)c1)c1nc(-c2cccc(F)c2)cs1 (centres undefined) | inactive |
| O=C(CN1CCN(c2ccc(O)cc2)CC1)Nc1cc(S(=O)(=O)N2CCOCC2)ccc1Cl | 13 µM (active) |
| C/C(=N\OC(=O)c1ccccc1)c1c(C)nc2cc(C)ccn12 | inactive |
| O=C(N/N=C/c1ccc(O)cc1)/C(=C/c1ccc([N+](=O)[O-])cc1)NC(=O)c1ccccc1 | inactive |
| CCC(C)(C)n1nnnc1C(c1cccs1)N1CCN(c2nc3ccccc3s2)CC1 (centres undefined) | 15.8 µM (active) |
| Cc1cc(C)cc(NC(=O)C2CCCN(S(=O)(=O)c3ccc4[nH]c(=O)ccc4c3)C2)c1 (centres undefined) | inactive |
| CS(=O)(=O)c1ccc(-c2nnc(NC(=O)c3ccc4c(c3)OCCO4)o2)cc1 | inactive |
| O=C(NC(Nc1nc2ccc([N+](=O)[O-])cc2s1)(C(F)(F)F)C(F)(F)F)c1ccccc1 | 0.461 µM (active) |
| COc1ccc(-c2c(C)cc3oc(=O)cc(-c4ccccc4)c3c2C)cc1OC | 23.1 µM (active) |
| CCC(C)c1ccc(NC(=O)COC(=O)C2CCCC2)cc1 (centres undefined) | inactive |
| COc1ccc(-c2csc3ncnc(Oc4ccc5c(C)cc(=O)oc5c4)c23)cc1 | inactive |
| Cc1cc(C)c(S(=O)(=O)N(C)CC(=O)NCC2CCCO2)c(C)c1 (centres undefined) | inactive |
| COc1cc(OC)c(NC(=O)Cc2ccc(-n3c(C)nc4cccnc43)cc2)cc1Cl | 14.6 µM (active) |
| CCN(CC(=O)NCc1cccs1)C(=O)/C=C/c1ccc(C)cc1 | inactive |
| O=C(COC(=O)CCOc1ccccc1)Nc1cc(S(=O)(=O)N2CCCCC2)ccc1Cl | inactive |
| CSc1ccc(NC(=O)N2CC(C)OC(C)C2)cc1 (centres undefined) | inactive |
| Cc1cnc(NC(=O)CSc2nnc(C)s2)s1 | inactive |
| CCCCn1c(N)c(N(CC(C)C)C(=O)c2cccc(S(=O)(=O)N3CCN(C(C)=O)CC3)c2)c(=O)[nH]c1=O | inactive |
| O=C(Nc1cccc(Cl)c1)c1cc(S(=O)(=O)N2CCCCC2)c[nH]1 | inactive |

| Compound | Potency |
| --- | --- |
| COc1ccc(-c2ccc(=O)n(CC(=O)Nc3ccc(Br)cc3F)n2)cc1 | inactive |
| N#CCCN(C(=O)COC(=O)c1ccc2c(c1)OCCO2)c1ccccc1 | inactive |
| Cc1csc2ncc(C(=O)N(Cc3ccccc3)c3ccccn3)c(=O)n12 | inactive |
| COc1ccc(-c2cnc(SCCNC(=O)c3ccc4c(c3)OCO4)[nH]2)cc1 | inactive |
| CC1(C)CC(=O)C=C(NCCN2CCNCC2)C1 | inactive |
| C#CCOCCOCCOCCNc1nc(N2CCN(C(=O)C([C@@H](C)CC)n3cc(C(N)COC(=O)C(F)(F)F)nn3)CC2)nc(N2CCN(C(=O)[C@H](Cc3ccc(O)cc3)n3cc(C(N)[C@H](C)CC)nn3)CC2)n1 (some centres undefined) | inactive |
| CCOC(=O)c1ccc(NC(=O)CCn2c(=O)oc3ccccc32)cc1 | inactive |
| CCCC1C(=O)N2C(N(C)C)=Nc3ccc(C)cc3N2C1=O (centres undefined) | inactive |
| CCOC(=O)CN1C(=O)C(O)(CC(=O)c2ccccn2)c2ccccc21 (centres undefined) | 4.11 µM (active) |
| COC(=O)Cc1nc2c(N)nc(N)nc2[nH]c1=O | inactive |
| CCOc1ccc(C(C)C)cc1S(=O)(=O)n1nc(C)cc1C | 13 µM (active) |
| Cc1ccc(S(=O)(=O)N2CCN(C(=O)COC(=O)c3c(C)cc(C)cc3C)CC2)c(C)c1 | 10.3 µM (active) |
| COC(=O)C[C@H]1C=C[C@H](NC(=O)c2ccc(F)cc2)[C@@H](CO)O1 | inactive |
| CC1CCN(C(=O)CN(c2ccc(Oc3ccccc3)cc2)S(C)(=O)=O)CC1 | 13 µM (active) |
| CC(C)Oc1ccc(C(=O)Nc2cc(=O)n(C)c(=O)n2C)cc1 | inactive |
| CCOC(=O)C1=NNC2(c3ccc(Cl)cc3)C(=O)N(c3cc(C)cc(C)c3)C(=O)C12 (centres undefined) | inactive |
| COc1ccc(Cc2n[nH]c(=S)n2NC(=O)Nc2ccc(C)cc2)cc1 | inactive |
| COn1c(=O)c(=O)n(OC)c2ccccc21 | inactive |
| CC(C)CC(=O)N1CCC(O)(CS(=O)(=O)Cc2ccccc2)CC1 | inactive |
| CCOc1ccc(N2C(=O)CN(c3cccc4ccccc34)C2=S)cc1 | inactive |
| CCCCN1CCNC1=S | inactive |
| COc1ccc(C(C#N)Nc2ccc(C)cc2)cc1 (centres undefined) | inactive |
| O=C1C(=O)N(c2ccccc2)C(c2ccccc2)C1c1ccccc1 (centres undefined) | inactive |
| CCOC(=O)c1cnc(-c2ccccc2)nc1Oc1ccc(C)cc1 | inactive |
| CCOc1ccc(CCNC(=O)Cn2nc(CC)n3c(cc4sc(CC)cc43)c2=O)cc1OCC | inactive |
| COC(=O)c1ccc(COc2cc([N+](=O)[O-])cc3cccnc23)cc1 | inactive |

| Compound | Potency |
| --- | --- |
| CC(=O)Nc1cc(-c2ccc(N3CCN(C)CC3)cc2)cn2c(-c3ccc(F)cc3)cnc12 | 4.61 µM (active) |
| CCSc1ncc(Cl)c(C(=O)Nc2c(C(=O)c3ccccc3)oc3ccccc23)n1 | inactive |
| COC(=O)c1c(NC(=O)c2ccc(Cl)c(Cl)c2)sc2c1CCCC2 | inactive |
| Cc1ccc(C(=O)Nc2nnc(C3=COCCO3)o2)cc1C | 23.1 µM (active) |
| C#CCN(N(C)c1ncc(C(F)(F)F)cc1Cl)S(=O)(=O)c1ccc2ccccc2c1 | inactive |
| COc1ccc2cc(-c3nc(Cl)c4c5c(sc4n3)CC(C)CC5)c(=O)oc2c1 (centres undefined) | inactive |
| O=C(Nc1cccc(-c2cccc(Cl)c2)c1)C1CCN(C2CCC2)CC1 | 23.1 µM (active) |
| CN(C)S(=O)(=O)c1ccc(NC(=O)N2CCOCC2)cc1 | inactive |
| CCc1cc(CNC(=O)CC2C(=O)NCCN2CC2CCCCC2)on1 (centres undefined) | inactive |
| O=C(Nc1cc2ccccc2oc1=O)C1CCCCC1 | inactive |
| Cc1ccc(CNC(=O)C2CCN(S(=O)(=O)c3ccc4nc5c(c(C(=O)O)c4c3)CC(C)CC5)CC2)cc1 (centres undefined) | inactive |
| CCn1c(SCC(=O)NCC2CCCO2)nc2ccccc21 (centres undefined) | inactive |
| CCCCOc1ccc(CSC(=N)N)cc1[N+](=O)[O-] | 11.6 µM (active) |
| CC(C)CN(C(=O)c1cccc(S(=O)(=O)N2CCCCC2)c1)C1CCS(=O)(=O)C1 (centres undefined) | inactive |
| Cc1ccc(S(=O)(=O)N2CCN(C(=O)CCC(=O)NC3CCCc4ccccc43)CC2)cc1 (centres undefined) | inactive |
| CC1(C(=O)Nc2ccccc2Br)CCN1C(=O)CC1CC1 (centres undefined) | inactive |
| O=C(C[C@H]1C(=O)N(c2ccc(F)c(F)c2)C[C@@H]1Cc1ccccc1)Nc1ccccc1 | inactive and 15.8 µM (active) |
| COc1cc(NC(=S)NCc2ccco2)c(OC)cc1Cl | inactive |
| COCCCn1c(SCC(=O)Nc2oc(C)c3c(C)n[nH]c(=O)c23)nc2sc3c(c2c1=O)CCC3 | inactive |
| CCCN1CCN(CCCNC(=O)c2cnn(-c3ccc(C)cc3)c2-n2cccc2)CC1 | inactive |
| Cc1ccc(C(=O)NC(=S)NCCN2CCOCC2)cc1 | inactive |
| COc1cccc2c(N/N=C/c3ccco3)cc(C)nc12 | inactive |
| Cc1ccc(CNC(=O)CC2Sc3ccccc3NC2=O)cc1 (centres undefined) | inactive |
| COc1ccc(N/N=C2/CCCCC2=O)cc1 | inactive |
| O=C(NNC(=O)C1CCN(c2ncccn2)CC1)c1ccccc1 | inactive |
| O=C1c2ccccc2C(=O)N1c1ccc(S(=O)(=O)N2CCOCC2)c2ccccc12 | inactive |
